# Laboratory results from PubChem BioAssay (NCATS).
# Records with an inconclusive call do not appear. Active and inactive are the calls of the source. Unless noted, calls come from the whole dose curve; as a rule, active = well fitted inhibition curve with a large enough effect; inconclusive = small, poorly fitted or top-dose-only effect; inactive = flat fitted curve, though single readings scatter.
# How the values were obtained:
# [1] = qHTS drug screen for cell cycle checkpoint inhibitors in PARPi-resistant BRCA-mutant ovarian cancer cell lines. (AID 1963452; calls by dose curve); conditions: PEO1/OlaR viability, CellTiter-Glo luminescence, 96 h, stronger effect = lower value
# Summary of the method: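 PEO1, PEO4 and PEO1/OlaR ovarian cancer cells, 600 per well, exposed 96 h at 37C to a dilution series. Viability read by CellTiter-Glo luminescence, normalized to DMSO and empty wells; activity summarized as Z-AUC.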
# [2] = qHTS profiling for inhibitors of Plasmodium falciparum proliferation (AID 504749); note: potency is the fitted concentration of half-maximal effect;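 for activity, negative = inhibition: 0% = DMSO vehicle and full inhibition = artemisinin control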; for all read-outs here: nearly all actives have a fitted effect of over 60% in size; conditions: P. falciparum in erythrocytes, SYBR Green DNA, 72 h; for activity, negative = inhibition: at 28.7 µM (top of the series)
# Summary of the method: (§1)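 In a 72 h erythrocytic culture (37 C, humidified, 5% CO2) at 2.5% hematocrit and 0.3% starting parasitemia, compounds were tested; SYBR Green I in detergent lysis buffer stained parasite DNA overnight.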
# 3D7 = assay: as above; conditions: P. falciparum in erythrocytes, SYBR Green DNA, 72 h; series mostly up to 28.7 µM
# Summary of the method: as §1
# 7G8 = assay: as above; conditions: P. falciparum in erythrocytes, SYBR Green DNA, 72 h; series mostly up to 28.7 µM
# Summary of the method: as §1
# AA1029 = assay: as above; conditions: P. falciparum in erythrocytes, SYBR Green DNA, 72 h; series mostly up to 28.7 µM
# Summary of the method: as §1
# AS120 = assay: as above; conditions: P. falciparum in erythrocytes, SYBR Green DNA, 72 h; series mostly up to 28.7 µM
# Summary of the method: as §1
# ATS189 = assay: as above; conditions: P. falciparum in erythrocytes, SYBR Green DNA, 72 h; series mostly up to 28.7 µM
# Summary of the method: as §1
# ATS95 = assay: as above; conditions: P. falciparum in erythrocytes, SYBR Green DNA, 72 h; series mostly up to 28.7 µM
# Summary of the method: as §1
# C2A = assay: as above; conditions: P. falciparum in erythrocytes, SYBR Green DNA, 72 h; series mostly up to 28.7 µM
# Summary of the method: as §1
# CP185 = assay: as above; conditions: P. falciparum in erythrocytes, SYBR Green DNA, 72 h; series mostly up to 28.7 µM
# Summary of the method: as §1
# CP191 = assay: as above; conditions: P. falciparum in erythrocytes, SYBR Green DNA, 72 h; series mostly up to 28.7 µM
# Summary of the method: as §1
# CP192 = assay: as above; conditions: P. falciparum in erythrocytes, SYBR Green DNA, 72 h; series mostly up to 28.7 µM
# Summary of the method: as §1
# CP194 = assay: as above; conditions: P. falciparum in erythrocytes, SYBR Green DNA, 72 h; series mostly up to 28.7 µM
# Summary of the method: as §1
# CP201 = assay: as above; conditions: P. falciparum in erythrocytes, SYBR Green DNA, 72 h; series mostly up to 28.7 µM
# Summary of the method: as §1
# CP211 = assay: as above; conditions: P. falciparum in erythrocytes, SYBR Green DNA, 72 h; series mostly up to 28.7 µM
# Summary of the method: as §1
# CP215 = assay: as above; conditions: P. falciparum in erythrocytes, SYBR Green DNA, 72 h; series mostly up to 28.7 µM
# Summary of the method: as §1
# CP217 = assay: as above; conditions: P. falciparum in erythrocytes, SYBR Green DNA, 72 h; series mostly up to 28.7 µM
# Summary of the method: as §1
# CP238 = assay: as above; conditions: P. falciparum in erythrocytes, SYBR Green DNA, 72 h; series mostly up to 28.7 µM
# Summary of the method: as §1
# [3] = qHTS for identification of novel therapeutic agents for treatment of microphthalmiaassociated transcription factor (MiT) renal cell carcinoma (RCC) (AID 1963991); conditions: CellTiter-Glo, 48 h, stronger effect = lower value
# Summary of the method: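 Curves over 11 concentrations were fitted to CellTiter-Glo luminescence, scaled between empty wells (0%) and DMSO (100%) viability. Cells were UOK109, UOK124 and UOK145 TFE3-fusion RCC lines at 500/well, exposed 48 hours at 37 C.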
# CP237 = assay: qHTS profiling for inhibitors of Plasmodium falciparum proliferation (AID 504749); note: nearly all actives have a fitted effect of over 60% in size; note: potency is the fitted concentration of half-maximal effect;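 for activity, negative = inhibition: 0% = DMSO vehicle and full inhibition = artemisinin control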; conditions: P. falciparum in erythrocytes, SYBR Green DNA, 72 h; series mostly up to 28.7 µM
# Summary of the method: as §1
# [4] = measured here: PEO1 parental Z-AUC
# [5] = TFE3-RCC UOK109 viability, measured here: UOK109 Z-AUC
# [6] = TFE3-RCC viability, measured here: UOK124 Z-AUC
# [7] = TFE3-RCC viability, measured here: UOK145 Z-AUC
smiles,measurement,setting,value
COc1cc2c(cc1OC)CC(=O)N(CCCN(C)C[C@H]1Cc3cc(OC)c(OC)cc31)CC2,Z-AUC,[1],0.967 (inactive)
same,Z-AUC,[1]; [4],0.523
same,Z-AUC,[1]; measured here: PEO4 Z-AUC,0.443
same,"activity, negative = inhibition",[2]; parasite line A,-2.12% (inactive)
same,"activity, negative = inhibition",[2]; parasite line B,-3.25% (inactive)
same,Potency,3D7,inactive
same,Potency,7G8,11.2 µM (active)
same,Potency,AA1029,inactive
same,Potency,AS120,inactive
same,Potency,ATS189,inactive
same,Potency,ATS95,inactive
same,Potency,C2A,inactive
same,outcome,CP185,inactive
same,outcome,CP191,inactive
same,Potency,CP192,inactive
same,Potency,CP194,inactive
same,Potency,CP201,inactive
same,Potency,CP211,inactive
same,Potency,CP215,inactive
same,Potency,CP217,inactive
same,Potency,CP238,inactive
OC[C@H]1O[C@@H](OCCc2ccc(O)cc2)[C@H](O)[C@@H](O)[C@H]1O,z-score,[3]; [5],0.167
same,z-score,[3]; [6],0.0834
same,z-score,[3]; [7],-0.171
CN1CCN2c3ncccc3Cc3ccccc3C2C1 (centres undefined),Z-AUC,[1],-0.118 (inactive)
same,Z-AUC,[1]; [4],-0.0867
same,Z-AUC,[1]; measured here: PEO4 Z-AUC,0.472
same,z-score,[3]; [5],0.418
same,z-score,[3]; [6],0.445
same,z-score,[3]; [7],0.581
same,"activity, negative = inhibition",[2]; parasite line A,-2.79% (inactive)
same,"activity, negative = inhibition",[2]; parasite line B,7.38% (inactive)
same,Potency,3D7,inactive
same,Potency,7G8,11.2 µM (active)
same,Potency,ATS189,inactive
same,Potency,C2A,inactive
same,outcome,CP185,inactive
same,outcome,CP191,inactive
same,Potency,CP201,inactive
same,Potency,CP215,inactive
same,Potency,CP217,inactive
same,Potency,CP237,inactive
same,Potency,CP238,inactive
Cc1ccc(S(=O)(=O)OCC(=O)Nc2ccc(C(=O)O)c(O)c2)cc1,Z-AUC,[1],1.67 (inactive)
same,Z-AUC,[1]; [4],1.37
same,Z-AUC,[1]; measured here: PEO4 Z-AUC,1.35
same,z-score,[3]; [5],-0.0907
same,z-score,[3]; [6],0.585
same,z-score,[3]; [7],-0.321
CC(C)C[C@@H](N)[C@H](O)C(=O)N[C@H](C(=O)N[C@H](C(=O)N[C@@H](CC(=O)O)C(=O)O)C(C)C)C(C)C,Z-AUC,[1],-0.687 (inactive)
same,Z-AUC,[1]; [4],-0.6
same,Z-AUC,[1]; measured here: PEO4 Z-AUC,-0.277
same,z-score,[3]; [5],0.245
same,z-score,[3]; [6],0.596
same,z-score,[3]; [7],-0.2
CCC[C@H](N[C@@H](C)C(=O)N1[C@@H]2CCCC[C@H]2C[C@H]1C(=O)O)C(=O)OCC,Z-AUC,[1],-0.443 (inactive)
same,Z-AUC,[1]; [4],-0.451
same,Z-AUC,[1]; measured here: PEO4 Z-AUC,-0.177
same,z-score,[3]; [5],0.586
same,z-score,[3]; [6],0.337
same,z-score,[3]; [7],0.752
CN(CC=CC#CC(C)(C)C)Cc1cccc2ccccc12,z-score,[3]; [5],0.358
same,z-score,[3]; [6],0.58
same,z-score,[3]; [7],2.39
Cc1cc(OCCCS(C)(=O)=O)cc(C)c1-c1cccc(COc2ccc3c(c2)OC[C@H]3CC(=O)O)c1,Z-AUC,[1],-0.127 (inactive)
same,Z-AUC,[1]; [4],0.128
same,Z-AUC,[1]; measured here: PEO4 Z-AUC,0.794
same,z-score,[3]; [5],0.542
same,z-score,[3]; [6],0.159
same,z-score,[3]; [7],0.614
COc1ccc(-c2nc3ccc(C4=NNC(=O)CC4C)cc3[nH]2)cc1 (centres undefined),Z-AUC,[1],-0.406 (inactive)
same,Z-AUC,[1]; [4],-0.248
same,Z-AUC,[1]; measured here: PEO4 Z-AUC,0.0118
same,z-score,[3]; [5],0.403
same,z-score,[3]; [6],0.3
same,z-score,[3]; [7],0.145
O=C(O)C1=CO[C@@H](O[C@@H]2O[C@H](CO)[C@H](O)[C@H](O)[C@H]2O)[C@@H]2C(CO)=CC[C@H]12,z-score,[3]; [5],0.598
same,z-score,[3]; [6],0.803
same,z-score,[3]; [7],0.387
O=C(O)c1nc(=O)[nH]c(=O)[nH]1,Z-AUC,[1],0.306 (inactive)
same,Z-AUC,[1]; [4],-0.133
same,Z-AUC,[1]; measured here: PEO4 Z-AUC,-0.258
same,z-score,[3]; [5],1.29
same,z-score,[3]; [6],0.587
same,z-score,[3]; [7],1.2
same,"activity, negative = inhibition",[2]; parasite line A,-16.8% (inactive)
same,"activity, negative = inhibition",[2]; parasite line B,-28.2% (inactive)
same,Potency,3D7,inactive
same,Potency,7G8,inactive
same,Potency,AA1029,inactive
same,Potency,AS120,inactive
same,Potency,ATS189,inactive
same,Potency,ATS95,inactive
same,Potency,C2A,inactive
same,outcome,CP185,inactive
same,outcome,CP191,inactive
same,Potency,CP192,inactive
same,Potency,CP194,inactive
same,Potency,CP201,inactive
same,Potency,CP211,inactive
same,Potency,CP217,inactive
same,Potency,CP237,inactive
same,Potency,CP238,inactive
NC[C@H]1O[C@H](O[C@@H]2[C@@H](O)[C@@H](O[C@H]3O[C@H](CO)[C@@H](O)[C@H](N)[C@@H]3O)[C@H](N)C[C@@H]2N)[C@H](O)[C@@H](O)[C@H]1O,Z-AUC,[1],1.2 (inactive)
same,Z-AUC,[1]; [4],0.776
same,Z-AUC,[1]; measured here: PEO4 Z-AUC,0.763
same,z-score,[3]; [5],1.51
same,z-score,[3]; [6],0.542
same,z-score,[3]; [7],0.0704
CC1(C)OC2CC3C4CC(F)C5=CC(=O)C=CC5(C)C4C(O)CC3(C)[C@]2(C(=O)CO)O1 (some centres undefined),z-score,[3]; [5],0.56
same,z-score,[3]; [6],1.01
same,z-score,[3]; [7],-1.73
COc1c(C)c2c(c(O)c1CC=C(C)CCC(=O)OCCN1CCOCC1)C(=O)OC2,Potency,[2]; parasite line A,7.94 µM (active)
same,Potency,[2]; parasite line B,10 µM (active)
